Measurements taken from PubChem BioAssay (NCATS).
Records with an inconclusive call do not appear. Activity calls are given as the source filed them. Calls follow the shape of the dose curve; as a rule, active = well fitted curve in the direction sought with a large enough effect; inconclusive = small, poorly fitted or top-dose-only effect, or another doubt; inactive = no such curve, though single readings can be large; an effect the other way counts as inactive or inconclusive.

assay: qHTS for Inhibitors of Plasmodium falciparum (HB3) proliferation (AID 504318);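 also: 0% = DMSO vehicle and -100% = artemisinin control; nearly all actives have a fitted effect of over 60% in size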; details: P. falciparum HB3 in erythrocytes, SYBR Green DNA, 72 h; series mostly up to 7.21 µM; activity change, negative = inhibition: at the top concentration
Procedure, shortened: (§1)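 Erythrocytes infected with P. falciparum line (0.3% parasitemia, 2.5% hematocrit final) incubated with compounds 72 h at 37 °C, 5% CO2; SYBR Green lysis buffer added, fluorescence read next day. Normalized to 0.29 uM artemisinin and DMSO.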

Activity change, negative = inhibition, inactive:
CCN(CCNC(=O)[C@H]1C=C(OC)C(=O)C[C@H](c2ccccc2)[C@@H]1C)C(C)=O -4.8%
Cc1cccc(C)c1Nc1oc(-c2ccccc2)nc1-c1cccc2ccccc12 -6.53%
C=C(COC)C1=CCC(C(=O)OC)(C(=O)OC)[C@@H](C[N+](=O)[O-])c2ccccc21 0.194%
COc1ccc2c(c1)[C@@]1(OCCC=C[C@@H]1C)C(=O)N2CC=C(C)CCC=C(C)C -16.1%
CCCCCCCc1cc2ccccc2c2c(C(=O)OC)c(C(=O)OC)c(C(=O)OC)n12 -1.54%
Cc1cc(C)c(-c2cc([C@H](C)ON=C[C@@H](C)[C@H](OCc3ccccc3)C(C)C)on2)c(C)c1 -14%
CC(Nc1oc(-c2ccccc2)nc1-c1ccccc1)c1ccccc1 (configuration not stated) -13.3%
COC(=O)C(C(=O)OC)c1ccccc1[N+](=O)[O-] 0.104%
CCCCCCCc1cc2ccccc2c2c(C(=O)OC)c(C)c(C(=O)OC)n12 -6.02%

Potency, inactive:
COc1ccc(-c2nc3c(c4c2C[C@H](c2ccccc2)OC4)CN(C(=O)C2CC2)CC3)c(C)c1

assay: qHTS for Inhibitors of Plasmodium falciparum (CP250) proliferation (AID 504320);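 also: plate controls were DMSO vehicle for no effect and 0.29 µM artemisinin control for full effect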; details: P. falciparum CP250 in erythrocytes, SYBR Green DNA, 72 h; series mostly up to 6.7 µM; activity change, negative = inhibition: at the top concentration
Procedure, shortened: as §1

Activity change, negative = inhibition, inactive:
CCN(CCNC(=O)[C@H]1C=C(OC)C(=O)C[C@H](c2ccccc2)[C@@H]1C)C(C)=O 1.64%
CC1=C[C@@H](C)O[C@@]2(C1)C(=O)Nc1cccc(Br)c12 0.347%
Cc1cccc(C)c1Nc1oc(-c2ccccc2)nc1-c1cccc2ccccc12 -6.3%
C[C@@H]1CC[C@H]2C(=O)N(Cc3cccc([N+](=O)[O-])c3)C[C@H](O)CN2[C@@H]1c1cccc(Br)c1 2.83%
CC(C)=CCCC(C)=CCN1C(=O)[C@]2(O[C@H](C)CC3=CCCC32)c2c(Br)cccc21 (some centres not stated) 4.62%
Cc1ccccc1Nc1oc(-c2ccccc2)nc1C=Cc1ccccc1 -18%
C=C(COC)C1=CCC(C(=O)OC)(C(=O)OC)[C@@H](C[N+](=O)[O-])c2ccccc21 3.45%
CC(C)=CCCC(C)=CCN1C(=O)[C@@]2(C[C@@H](C)C[C@@H](C)O2)c2ccccc21 -3.45%
CC12C=C(C=Cc3ccc(C(F)(F)F)cc3)C(C)(C1)C(c1ccc(C(F)(F)F)cc1)CC2=O (configuration not stated) -4.63%
COc1ccc2c(c1)[C@@]1(OCCC=C[C@@H]1C)C(=O)N2Cc1ccc(F)cc1 -12.1%
CCC=C1C(=O)[C@]2(C(=O)c3ccccc3)C[C@H]3CCC(CCC)(C2=O)[C@@]13OC -7.1%
COc1ccc2c(c1)[C@@]1(OCCC=C[C@@H]1C)C(=O)N2CC=C(C)CCC=C(C)C 3.65%
COc1cccc([C@@H]2Oc3ccc(OC)cc3C(=O)[C@@H]2OC(=O)N[C@H]2CCCc3ccccc32)c1 0.906%
CCCCCCCc1cc2ccccc2c2c(C(=O)OC)c(C(=O)OC)c(C(=O)OC)n12 -20%
Cc1cc(C)c(-c2cc([C@H](C)ON=C[C@@H](C)[C@H](OCc3ccccc3)C(C)C)on2)c(C)c1 -0.853%
COC(=O)C1=C(C(=O)OC)[C@@H]2N(C)c3ccccc3[C@@]23CCC(=O)N(Cc2cc(OC)c(OC)c(OC)c2)C3=N1 -0.562%
COCOc1c2c(c(OCOC)c3c(OCOC)cccc13)C(=NNS(=O)(=O)c1ccc(C)cc1)C1=C2CCCC1 -2.53%
CC1=CC[C@@H](COc2ccccc2)O[C@@]2(C1)C(=O)Nc1ccccc12 1.61%
C=C(C)C1CC23C(=O)[C@]4(C(=O)c5ccccc5)C[C@@]5(C)CCC(CC2C1(C)C)(C4=O)[C@@]35OC (some centres not stated) -17.9%
CC(C)OC(=O)[C@H](C)NC(=O)N1CCc2nc(-c3ccccc3)c3c(c2C1)CO[C@@H](C)C3 -2.59%
C=CCCCC=C(C)[C@H](OCc1ccc(OC)cc1)[C@H](CCC=C(C)C(N)=O)OC -11.7%
CCOC(=O)C1(C(=O)OCC)CC2=C(C=CC3=C(C=C2)CC(C(=O)OCC)(C(=O)OCC)C3)C1 -3%
CCCCCCCC1=Cc2ccccc2C(CC(=O)c2ccccc2)N1C(=O)OC (configuration not stated) -23.2%
CCCCCCCC1Cc2ccccc2C(C(C(=O)OC)C(=O)OC)N1C(=O)OC (configuration not stated) -3.89%
COC1=C[C@H](C(=O)NC2CCN(Cc3ccccc3)CC2)[C@@]2(C)Cc3ccccc3[C@@H]2CC1=O 1.85%
COC(=O)N[C@H](C(C(=O)OC)=C(C)NCc1ccccc1)c1ccccc1 -10.8%
C[C@@H]1C=CCCO[C@]12C(=O)N(Cc1ccccc1C(F)(F)F)c1cccc(Br)c12 2.24%
CCCCCCCC1=Cc2ccccc2C(C(C(=O)OC)C(=O)OC)N1C(=O)OC (configuration not stated) -20.4%
CC(Nc1oc(-c2ccccc2)nc1-c1ccccc1)c1ccccc1 (configuration not stated) -19.5%
COc1cccc(C(CC2=CCCCC2)NC(=O)C(F)(F)F)c1 (configuration not stated) -2.47%
C=C(C(C)=O)C(O)c1ccco1 (configuration not stated) -6.87%
COC(=O)C(C(=O)OC)c1ccccc1[N+](=O)[O-] -3.07%
CC(C)=CCCC(C)=CCN1C(=O)[C@]2(OCCC=C[C@H]2C)c2ccccc21 -2.84%
COC(=O)N[C@@H](c1ccccc1)C(C(=O)OC)C(=O)OC 1.37%
CCCCCCCc1cc2ccccc2c2c(C(=O)OC)c(C)c(C(=O)OC)n12 -28.6%
COc1cc(C(CC2=C(c3ccccc3)Cc3ccccc32)NC(=O)C(F)(F)F)cc(OC)c1OC (configuration not stated) -0.164%

Potency, inactive:
COc1ccc(-c2nc3c(c4c2C[C@H](c2ccccc2)OC4)CN(C(=O)C2CC2)CC3)c(C)c1
